Source: ChEMBL document CHEMBL3988442, “University of Dundee, Small-Polar-MMV Screening Library” (2021)
Out of some 48,000 compounds screened, about 13,000 (27%) showed an effect of 50% or more. The list shows a part of the results.

system: Wolbachia pipientis; assay: Anti-Wolbachia Cell-Based Screen; assay type: functional; set-up: scale not given: in the data most compounds retested in dose-response had high values; conditions: 5 µM

| SMILES | Percent Effect |
| --- | --- |
| CC[C@H]1CN2CC[C@H]1C[C@@H]2CNC(=O)Nc1ccc(Br)cc1 | -5.559% |
| O=C(O)C(F)(F)F.O=C(O)C(F)(F)F.O=C(c1cccnc1)N1CCN2C[C@H](Oc3cncnc3)C[C@H]2C1 | -8.279% |
| Cc1cnc(N2CCN3C[C@H](OCc4ccccn4)C[C@H]3C2)nc1.O=C(O)C(F)(F)F.O=C(O)C(F)(F)F | 0.855% |
| CCCn1cc(C(=O)NCCCC(N)=O)c2ccccc21 | 15.02% |
| Cc1cccc(CN2C[C@@H]3CCCO[C@@H]3[C@H](NS(C)(=O)=O)C2)n1 | 6.966% |
| N#Cc1cccc(CN2CCO[C@@H]3CNC[C@@H]32)c1 | -0.4846% |
| O=C1NC[C@H]2CN(Cc3ccnc4ccccc34)CCN12 | 12.9% |
| COCC(=O)NC[C@H]1C[C@@H]2CCN1C[C@@H]2CN1CCc2ccccc21 | -6.803% |
| O=C(Nc1cccnc1)[C@H]1CO[C@H]2CCNC[C@H]2C1.O=C(O)C(F)(F)F.O=C(O)C(F)(F)F | 99.23% |
| CCOC(=O)N1CCC2(CCNC2)C1.Cl (stereo not given) | -20.05% |
| CC[C@H](C)[C@@H](CO)NC(C)Cc1ccc(C)cc1 (stereo not given in full) | 96.84% |
| Fc1cnc(N2CCC3(CC2)CN(Cc2cccs2)CCO3)nc1.O=C(O)C(F)(F)F.O=C(O)C(F)(F)F | 98.63% |
| CS(=O)(=O)Cc1nc(CN2CC=C(c3ccccc3)CC2)cs1 | 9.315% |
| Cc1c(C2N3C[C@]4(C)CN2C[C@](C)(C3)C4=O)[nH]c(=O)[nH]c1=O (stereo not given in full) | 140.1% |
| Cc1noc(C)c1CN1CCOCC12CCN(c1nccs1)CC2.O=C(O)C(F)(F)F | 98.18% |
| CC(C)CN1CC[C@@H]2[C@@H]1CCN2C(=O)N(C)C.O=C(O)C(F)(F)F | -11.1% |
| Cc1cccc(CN2CC[C@@H]3[C@@H]2CCN3Cc2cccs2)n1.O=C(O)C(F)(F)F.O=C(O)C(F)(F)F | 102.2% |
| CCS(=O)(=O)N1CCOC2(CCCN(Cc3ccccn3)C2)C1.O=C(O)C(F)(F)F (stereo not given) | 109.8% |
| CC[C@H](C)[C@@H](CO)NC(C)Cc1ccc(Cl)cc1 (stereo not given in full) | 125.5% |
| O=C(N[C@H]1COC[C@@H]1N1CCCC1)c1csc(-c2cccs2)n1 | 103.2% |
| CCCS(=O)(=O)N1CCN(CCOC)c2nc(C)ccc2C1.O=C(O)C(F)(F)F | 12.9% |
| Cc1ccccc1CC(=O)N1C[C@@H](O)[C@H](N2CCC(F)(F)CC2)C1 | 138.7% |
| Cc1nc(COC[C@@H]2CC[C@H]3NCC[C@H]3O2)cs1.Cl.Cl | 12.23% |
| c1ccc(O[C@H]2CC[C@H]3[C@H]2OCCN3Cc2nccs2)nc1 | -6.34% |
| N#Cc1ccc(S(=O)(=O)NCCn2ccnc2)cc1Cl | -8.716% |
| Cn1nc(-c2ccccc2)cc1[C@H]1CN2CC[C@H]1C[C@@H]2CNS(C)(=O)=O | 1.19% |
| Cc1noc(C)c1CN1CCCC2(C1)CN(c1nccs1)CCO2.O=C(O)C(F)(F)F (stereo not given) | -6.248% |

| SMILES | Percent Effect |
| --- | --- |
| O=C1CSC(c2ccc3c(c2)OCO3)c2cn[nH]c2N1 (stereo not given) | 128% |
| CCCn1cc(C(=O)NC(C(=O)O)c2ccccc2C(F)(F)F)c(C)n1 (stereo not given) | 7.837% |
| CCN1CCNC(=O)C12CCN(C(=O)c1ccccn1)CC2 | 120% |
| COc1cccc(CC(C)NC(=O)NCc2ccn(C)c2)c1 (stereo not given) | -0.6382% |
| Cl.O=C(Nc1ccccc1)C1=NOC2(CCNCC2)C1 | -4.719% |
| Cc1ccc2nc(C)c(C)c(C(=O)N[C@H]3COC[C@@H]3N3CCCC3)c2c1 | -0.09991% |
| O=C(O)C(F)(F)F.O=C(O)C(F)(F)F.O=C1CC2(CCN(Cc3cccnc3)C2)CN1c1cncnc1 (stereo not given) | -5.386% |
| CCN1CCC2(CC1)CN(CCO)c1ccccc12 | -10.11% |
| CC[C@]12CN3C[C@](CC)(CN(C1)C3c1[nH]c(=O)[nH]c(=O)c1C)C2=O (stereo not given in full) | 112.4% |
| Cc1cc(C)nc(Nc2ccc(C3CCCCN3)cn2)n1 (stereo not given) | 126% |
| O=C1[C@@H]2CCN(Cc3ccoc3)C[C@@H]2OCCN1c1cccnc1 | 8.449% |
| CC(C)C(NC(=O)c1ccccc1F)C(=O)N1CCC2(CC1)OCCO2 (stereo not given) | -11.28% |
| O=C(C[C@@H]1COC[C@H]2CN(C3CCC3)C[C@@H]12)NCc1cccnc1.O=C(O)C(F)(F)F.O=C(O)C(F)(F)F | 108.6% |
| COCCN1C[C@@H]2COC[C@@H](CC(=O)NCc3cccnc3)[C@@H]2C1.O=C(O)C(F)(F)F.O=C(O)C(F)(F)F | 24.5% |
| Cc1cc(C)c(CNc2cnc3ccccc3n2)c(=O)[nH]1 | 10.07% |
| O=C(c1ccco1)N1CCO[C@@H]2CNC[C@@H]21 | 105.9% |
| CC(C)(CNc1ccc(C#N)c(C(F)(F)F)c1)C(N)=O | -0.8311% |
| COCCNC(=O)C1(c2ccc(C)c(OC)c2)CCCC1 | -0.08716% |
| CC(Cn1ccnc1)NCc1ccc2nonc2c1 (stereo not given) | -7.482% |
| O=C(CC(F)(F)F)N1C[C@H]2CCN[C@H]2C1 | 92.17% |
| CCOCc1nc2c(c(N3CCN4CCCC4C3)n1)CCNCC2 (stereo not given) | 3.786% |
| CC(=O)N1CC2(CCNCC2)c2cc(Cl)ccc21.Cl | 94.12% |
| CN1C[C@@H]2COC[C@]2(C(=O)NCc2cccs2)C1 | -12.7% |
| O=C(NCc1cccnc1)C1=NOC2(CCCN(CCO)C2)C1 (stereo not given) | 6.778% |
| Cn1ncc2c(N3CCCN4CCC[C@H]4C3)nc(C(C)(C)C)nc21 | 135.6% |
| COC(=O)C(CO)NC(=O)c1cn(Cc2ccccc2F)nn1 (stereo not given) | -17.52% |
| COCCN1CCC2(CCCN(c3ncc(F)cn3)C2)C1 (stereo not given) | 7.957% |

| SMILES | Percent Effect |
| --- | --- |
| CN1CCN(c2ncccn2)CC12CCC(=O)N(CC1CC1)CC2 (stereo not given) | -4.361% |
| CCN1C[C@@H]2CN(c3cc(OC)ncn3)CCC[C@]2(C(=O)O)C1.O=C(O)C(F)(F)F | -1.589% |
| c1cncc(NCCNC2CCCNC2)c1 (stereo not given) | 1.696% |
| CC(C)N1CCO[C@H]2CN(C(=O)Cc3ccsc3)C[C@H]21.O=C(O)C(F)(F)F | 16.26% |
| COc1ccc(CNC(C)Cn2cccn2)c(OC)c1OC.Cl (stereo not given) | 98.57% |
| CCc1ccc(CN2C[C@H](OC)[C@H]3COC[C@H]32)o1.O=C(O)C(F)(F)F | 106.4% |
| Cc1cc(CN2CC[C@@H]3O[C@@H](c4nnc(C)o4)C[C@H]3C2)no1 | 110.6% |
| Cl.N#CC1(C(=O)NCC2CCC3(CCNCC3)O2)CC1 (stereo not given) | -12.24% |
| COCc1cn(C[C@H]2C[C@@H]3CCN2C[C@@H]3C(=O)N2CCOCC2)nn1 | -6.421% |
| Cc1cc(N2CCC(NC(C)Cc3ccsc3)CC2)nc(C)n1 (stereo not given) | 1.122% |
| COc1cccc(CC(C)NC(=O)NCCc2cccnc2)c1 (stereo not given) | -9.147% |
| Cc1cccc(CN2CCN3C[C@H](Oc4cccnc4)C[C@H]3C2)n1.O=C(O)C(F)(F)F.O=C(O)C(F)(F)F.O=C(O)C(F)(F)F | -1.606% |
| COCCN1CCN(c2ccc(C)nn2)Cc2ccc(C)nc21.O=C(O)C(F)(F)F.O=C(O)C(F)(F)F | 113.9% |
| O=C1NCC2(CCCN(Cc3cccnc3)C2)Oc2ccccc21 (stereo not given) | 95.18% |
| Cc1ccccc1-n1cc(C2=CCN(CCN3CCOCC3)CC2)cn1 | -7.999% |
| COCCN1CCO[C@@H]2CN(Cc3ccccn3)C[C@@H]2C1.O=C(O)C(F)(F)F.O=C(O)C(F)(F)F.O=C(O)C(F)(F)F | -10.28% |
| NC(=O)CN1CCCN(C(=O)Cc2ccc3ccccc3c2)CC1 | -1.177% |
| COc1ccc(CN2C[C@H]3CN(c4cncnc4)C(=O)[C@H]3C2)cc1.O=C(O)C(F)(F)F | -6.592% |
| CC[C@H]1CN2CC[C@H]1C[C@@H]2CNCc1ccc2c(c1)OCO2 | 5.104% |
| Cc1c(CN2CCCC(C(=O)c3ccc(C(C)(C)C)cc3)C2)cnn1C (stereo not given) | 35.11% |
| CCN1CCN(Cc2nc(C)no2)CC1 | 8.697% |
| CN1CCN(C(=O)c2cn(Cc3ccccc3)c3ncccc23)CC1 | 129.1% |
| c1csc(CN2CC[C@H]3C[C@H](c4ccncn4)O[C@@H]3C2)c1 | 13.32% |
| c1coc(CN2CC[C@@H]3O[C@@H](COCc4ccncc4)CC[C@@H]32)c1 | 67.65% |
| Cc1cnc(N2CCC[C@@H]3CN(CC(=O)N(C)C)C[C@@H]32)nc1.O=C(O)C(F)(F)F.O=C(O)C(F)(F)F | -0.2022% |
| Cc1ccc2c(c1)C1(CCNCC1)CC2NC1CC1.Cl.Cl (stereo not given) | 133.8% |
